Screening data from PubChem.
Rows were chosen to be rich in hits. Some 3.2% of all compounds tested hit in one or more screens of this group.
UGM FP inh – M. tuberculosis UGM enzyme inhibitors, primary screen, biochemical, fluorescence polarization, single point; UDP-galactopyranose mutase (Mycobacterium tuberculosis (strain ATCC 25618 / H37Rv)), …; purified UGM, fluorescence polarization probe displacement; inhibition, % at 10 µM; 0.06% of 320,000 active; AID 504406, 2011; in the data active means inhibition above about 10%, passing the limit was not always enough
Mtb bLac sens – beta-lactam sensitization of Mtb H37Rv, H37Rv. AID 434955, 2010. M. tuberculosis H37Rv growth with meropenem, percent inhibition. inhibition, % at 25 µM. 0.27% of 330,000 active; call rule not given here;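 further: growth measured after seven days incubation then overnight dye step; 0% = bacteria only wells and 100% = bacteria with antibiotic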
FBA Mtb inh – Mtb FBA enzyme inhibitors, primary screen, biochemical, fluorescence, strain H37Rv; purified M. tuberculosis FBA, fluorescence read-out; inhibition, % at 1 µM; 2.3% of 360,000 active; AID 588726, 2011; Fructose-bisphosphate aldolase (Mycobacterium tuberculosis (strain ATCC 25618 / H37Rv)), …; in the data active means inhibition above about 27%;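 further: 0% = vehicle and 100% = reference inhibitor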
Target sequence (P9WQA3 whole entry, looked up): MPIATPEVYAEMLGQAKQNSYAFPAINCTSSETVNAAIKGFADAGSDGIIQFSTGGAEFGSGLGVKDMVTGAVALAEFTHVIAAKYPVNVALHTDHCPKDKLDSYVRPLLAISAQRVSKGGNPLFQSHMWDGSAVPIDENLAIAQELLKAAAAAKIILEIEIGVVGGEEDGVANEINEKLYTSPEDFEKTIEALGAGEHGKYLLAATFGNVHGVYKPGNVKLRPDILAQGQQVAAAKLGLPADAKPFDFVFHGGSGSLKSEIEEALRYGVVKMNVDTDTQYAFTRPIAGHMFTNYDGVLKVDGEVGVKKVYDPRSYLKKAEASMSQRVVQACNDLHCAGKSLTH
SSB-PriA inh – inhibitors of Klebsiella pneumoniae PriA binding to SSB C-terminal tail, primary screen, biochemical, AlphaScreen; PriA–SSB C-terminal tail interaction (Klebsiella pneumoniae); inhibition, % at 33 µM; 0.6% of 430,000 active; AlphaScreen SSBct-PriA binding, biotinylated peptide; in the data active means inhibition mostly above about 37%, no sharp cut-off; inactive means mostly below about 20%;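 further: plate controls were negative control peptide for no effect and reference peptide for full effect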
Rv3671c inh – Rv3671c serine protease inhibitors, primary screen, biochemical, fluorescence polarization, M. tuberculosis H37Rv; inhibition, % at 5.96 µM; P9WHR9; 0.048% of 320,000 active; AID 2606, 2010; in the data active means inhibition above about 38%;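 further: extracellular domain of Rv3671c used as enzyme; 0% = enzyme with DMSO and 100% = no enzyme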
Target sequence (P9WHR9 whole entry, looked up, the tested form may be a part): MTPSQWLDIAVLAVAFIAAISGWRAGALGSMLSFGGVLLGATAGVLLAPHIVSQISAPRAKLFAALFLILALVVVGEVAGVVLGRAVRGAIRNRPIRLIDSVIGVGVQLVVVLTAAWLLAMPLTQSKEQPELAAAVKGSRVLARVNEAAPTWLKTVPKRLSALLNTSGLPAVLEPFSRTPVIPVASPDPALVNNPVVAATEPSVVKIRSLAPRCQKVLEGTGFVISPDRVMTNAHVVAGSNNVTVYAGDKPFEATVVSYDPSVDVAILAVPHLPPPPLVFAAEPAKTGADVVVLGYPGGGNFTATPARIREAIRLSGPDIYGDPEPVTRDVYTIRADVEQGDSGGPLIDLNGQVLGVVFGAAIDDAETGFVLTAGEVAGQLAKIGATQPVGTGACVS
GDH-TPI inh – GDH-TPI coupling enzyme inhibitors, primary screen, artefact control for M. tuberculosis FBA inhibitor project, biochemical, absorbance, full deck; GDH-TPI coupled enzyme counterscreen, NADH absorbance; inhibition, % at 4.8 µM; 1.2% of 360,000 active; AID 588335, 2011; in the data active means inhibition above about 30%;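 further: 0% = DMSO wells and 100% = wells lacking the enzyme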
Numbers without * were called inactive; i = inactive; nt = not tested or not shown; + = active, no number; ! = not confirmed by another sample.

SMILES | UGM FP inh | Mtb bLac sens | FBA Mtb inh | SSB-PriA inh | Rv3671c inh | GDH-TPI inh
O=C(CCC1CCCCC1)NCCn1nc(-c2cccnc2)ccc1=O | nt | nt | nt | -4.0 | nt | nt
Cc1ccc(/C=N/NC(=O)/C(=C\Nc2nccc(C)n2)NC(=O)c2ccccc2)cc1 | nt | nt | nt | i | nt | nt
Cc1ccccc1-c1nc(C#N)c(N2CCCC(C)C2)o1 (centres undefined) | nt | nt | nt | 65.8* | nt | nt
Cc1cc2cc(CNC(=S)Nc3ccccc3)ccc2n1C | nt | nt | nt | 66.4 | nt | nt
Cc1ccc(C2C(=C(O)c3ccccc3)C(=O)C(=O)N2CCN2CCOCC2)o1 (centres undefined) | nt | nt | nt | -14.5 | nt | nt
COc1ccc2nc(-c3ccc(Cl)cc3)cc(C(=O)O)c2c1 | -0.3 | 70.4 | + | -1.7 | -0.6 | 13.0
COc1ccc2oc(=O)c(C(=O)Oc3ccc(NC(C)=O)cc3)cc2c1 | 2.1 | 8.6 | 31.3* | 3.5 | 12.7 | 17.7
CCC1(C)Cc2ccccc2-c2nc(SC)[nH]c(=O)c21 (centres undefined) | 0.0 | 3.1 | 4.0 | -11.4 | -6.1 | 4.6
Cc1cc(NC(=O)CN2C(=O)CC(c3cccs3)CC2=O)no1 | nt | nt | nt | -13.0 | nt | nt
CCc1ccc(N=c2c([N+](=O)[O-])nn(-c3ccccc3)n2O)cc1 | 2.2 | 66.6 | 1.3 | 69.9* | 0.4 | 15.5
COc1ccccc1/C=C/C=N\NC(=O)c1cc(C2CC2)[nH]n1 | nt | nt | nt | -6.0 | nt | nt
COc1cc2c(cc1OC)-c1cc(N3CCCc4ccccc43)nc(=O)n1CC2 | -2.4 | 25.1 | 0.9 | 1.3 | -6.5 | 15.7
COc1cc(/C=N/NC(=O)c2cc(-c3cccc(OC(C)C)c3)nc3ccccc23)ccc1O | -0.9 | -6.7 | 2.6 | nt | -16.1 | 61.4*
COC(=O)c1ccc(NC(=O)Cn2c(C)cc(C)c(-c3nc(-c4cccc(Cl)c4)no3)c2=O)cc1 | nt | nt | nt | 6.0 | nt | nt
Cc1cccc(N(CC(=O)N/N=C/c2cc([N+](=O)[O-])ccc2Cl)S(C)(=O)=O)c1C | nt | 7.6 | 34.0* | nt | 0.1 | 9.1
CCc1ccc(NC(=O)COc2ccc3c(c2)O/C(=C\c2cccs2)C3=O)cc1 | nt | nt | nt | -16.0 | nt | nt
Cc1cc(C)c2sc(N(CCCN(C)C)C(=O)c3ccc(S(=O)(=O)N(C)C4CCCCC4)cc3)nc2c1 | -0.9 | 98.7 | 2.4 | 40.0*! | 3.8 | -1.7
CCn1c2ccccc2c2cc(/C=N/NC(=O)c3cc(O)cc(O)c3)ccc21 | -1.0 | 5.3 | 16.4 | nt | -65.7 | 14.6
O=C1NC(=O)/C(=C/c2ccco2)N1 | 3.9 | -5.1 | -1.9 | -4.9 | 7.9 | 39.7*
O=C(Nc1ccc2c(c1)OCO2)N1CCn2cccc2[C@H]1c1ccc(F)c(F)c1 | nt | nt | nt | 33.0* | nt | nt
CC1CCc2sc(NC(=O)c3ccc(N4C(=O)CCC4=O)cc3)c(C(N)=O)c2C1 (centres undefined) | -0.3 | 1.6 | -0.4 | -2.5 | 5.0 | 3.4
C=CCC[C@@H](Cc1ccc(F)cc1)C(=O)OC[C@H](C)NC(=O)[C@H](CC=C)CC(=O)N(CCO)Cc1ccccc1 | 1.8 | 1.9 | 133.5* | -11.5 | 1.7 | 3.6
CCOC(=O)c1c(-c2ccccc2)oc2ccc(N(C(=O)c3ccncc3)S(=O)(=O)c3ccccc3)cc12 | nt | nt | nt | -9.0 | nt | nt
Cc1cc(NC(=O)Cc2ccc(Cl)cc2)n(-c2nc3c(cnn3-c3ccc(Cl)cc3)c(=O)[nH]2)n1 | nt | nt | nt | -5.0 | nt | nt
O=[N+]([O-])c1ccc(-c2nc(Cl)c3c(n2)CCCC3)o1 | nt | nt | -1.8 | nt | nt | 32.4*
SMILES | UGM FP inh | Mtb bLac sens | FBA Mtb inh | SSB-PriA inh | Rv3671c inh | GDH-TPI inh
Nc1nc(N)c2c(ccc3nccc32)[nH]1 | -4.2 | 0.1 | 114.5* | -16.0 | 7.9 | 21.0
Cc1ccc(CN2CCSc3ccc(C(=O)N4CCOCC4)cc32)cc1 | 1.7 | -5.8 | 16.9 | 3.5 | -4.0 | 18.7
COc1ccc(/C=N/Nc2nc(C(=O)O)cs2)cc1 | -1.8 | -3.1 | 0.4 | nt | 6.4 | 34.3*
Cc1ccc(-c2cc(C)nc3ncnn23)cc1 | 1.1 | -0.7 | 15.6 | -9.0 | 8.2 | 9.9
Cc1cc(C)cc(-n2c(=O)c3ccccc3n(CC(=O)NCC3CCCO3)c2=O)c1 (centres undefined) | -1.2 | -10.3 | -4.2 | -6.2 | 3.3 | -4.4
O=C(Cc1ccccc1Cl)Nc1cc(N2CCCC2)ncn1 | nt | nt | nt | -2.0 | nt | nt
COc1cc(NCCCC(C)N)c2ncccc2c1 (centres undefined) | nt | nt | 2.9 | 49.2* | nt | -0.6
Cc1ccc(CNC(=O)c2ccc3c(=O)n4c(-c5ccc(C)cc5)csc4nc3c2)cc1 | 1.3 | -1.8 | 5.0 | 3.5 | -7.8 | 7.7
O=C(Nc1nc(-c2ccccn2)cs1)c1ccc(Br)s1 | 0.2 | 87.0 | 9.2 | 56.4* | -23.4 | 18.5
Cc1ccnc(N/C=C(/NC(=O)c2ccccc2)C(=O)N/N=C\c2ccc(Cl)cc2)n1 | -0.6 | -6.0 | -5.5 | nt | -10.4 | 91.1*
Nc1c(C(=O)Nc2cccc(F)c2)oc2ccccc12 | nt | nt | nt | -1.0 | nt | nt
O=C(NCC1CCN(Cc2ccsc2)CC1)c1ccc(OC(F)(F)F)cc1 | nt | nt | nt | -17.0 | nt | nt
CN(C)CCN(C(=O)c1ccc(S(=O)(=O)N(C)CC2CCCO2)cc1)c1nc2ccc(Cl)cc2s1 (centres undefined) | nt | nt | nt | 6.0 | nt | nt
O=C(/C=C/c1cccnc1)/C=C/c1cccnc1 | nt | nt | 0.5 | -1.5 | nt | 33.1*
CN(C)CCCNC(=O)C[C@H]1C[C@H](C(=O)N2CCCCC2)[C@@]2(CCc3ccccc3)c3[nH]c4cc(-c5ccco5)ccc4c3CCN2C1=O | nt | nt | 7.5 | 46.0* | nt | 2.4
O=C(NCC(c1ccc(F)cc1)N1CCOCC1)c1cccc(Br)c1 (centres undefined) | -0.7 | -3.5 | -0.9 | 42.1* | -11.5 | 8.2
CCOC(=O)c1cccc(-n2cccc2/C=C2\NC(=O)N(CC(=O)O)C2=O)c1 | 3.2 | -3.2 | 0.2 | -5.5 | 0.7 | 31.4*
COc1ccc2nc(-c3ccc(C)c(NS(=O)(=O)c4cccc(Cl)c4)c3)cn2n1 | nt | nt | nt | 12.0 | nt | nt
O=S(=O)(Nc1cccc(-c2cn3cccnc3n2)c1)c1ccc(-c2ccccc2)cc1 | -3.1 | -4.3 | 11.2 | 4.8 | -130.3 | 16.5
O=C(NCc1cc(-c2cccs2)n(C2CCCC2)n1)c1ccccc1Br | nt | nt | nt | -5.0 | nt | nt
CN1CCN(CCCNC(=O)c2ccc(/C=C3/Sc4ccccc4N(Cc4cccc(Cl)c4)C3=O)cc2)CC1 | nt | nt | 4.7 | 27.1 | nt | 2.5
COc1cccc2sc(N(C)CC(=O)NCc3ccccc3OC(F)(F)F)nc12 | nt | nt | nt | -14.0 | nt | nt
Cc1cccc(-n2ncc3c(N(C)Cc4ccccc4)ncnc32)c1 | 2.2 | 43.7 | -1.4 | 104.2* | 1.2 | -9.9
COc1ccc2c(c1)[nH]c1c(=O)n(CCN3CCOCC3)cnc12 | -1.9 | -5.0 | 4.5 | -9.5 | 7.7 | 3.8
CSc1nc2nc(-c3ccccc3)cc(=O)n2[nH]1 | 1.8 | 21.4 | -0.2 | -7.2 | 4.7 | 6.7
O=c1oc2ccccc2cc1-c1nc(-c2ccc(C3CCCCC3)cc2)cs1 | nt | nt | nt | -4.0 | nt | nt
Cc1cccc(C2=NN(c3ccc(Br)cc3)[C@@H](C(=O)N3CCOC3=O)[C@@H]2c2ccc(F)cc2)c1 | -2.3 | 22.4 | 42.5* | -48.5 | -2.2 | 10.8
